About 83,000 compounds went through this panel and 20% of them were active in at least one assay; those are over-represented in the sample as a whole.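 How to read the values: 0–100, growth inhibition (40 = 60% inhibited); 0, no net growth; -100 to 0, cell death (-40 = 40% of starting cells died; -100 = all dead).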 Activity calls are given as the source filed them. The calls were made as follows: active = growth percent below 10; inactive = the rest.
These compounds were tested on NCI-H226 lung (assay: NCI-60 one-dose screen, 48 h (100 = growth as untreated, 0 = no growth, -100 = all killed)). Settings: 10 µM unless noted.

Which growth does the source give for `O=C(Nc1cccc(Cl)c1)Oc1c(Br)c(Br)c(Br)c(Br)c1Br` here?
The growth was 81.3% (inactive).

`CN1CCN(Cc2ccc(NC(=O)c3cncc(C#Cc4cnccc4C(F)(F)F)c3)cc2C(F)(F)F)CC1` was tested. Which growth did it give?
The growth was 47.8% (inactive).

With `CN(C)Cc1c(-c2ccccc2)[nH]c2ccccc12` as the compound, how does the growth read?
The growth was 106% (inactive).

With `CCN(CC)CCCC(Nc1c2ccc(Cl)cc2nc2ccc(OC)cc12)c1ccc(Cl)cc1` (stereo unspecified) as the compound, how does the growth read?
The growth was 37% (inactive).

`O=C(CNCCO)Nc1ccc2ncnc(Nc3ccc(OCc4cccc(F)c4)c(Cl)c3)c2c1` was tested. Which growth did it give?
The growth was 93.8% (inactive).

With `CSc1nnc2c(=O)n(C)c(=O)n(C)c2n1` as the compound, how does the growth read?
Its growth is 93.2% (inactive).

`C=CCn1c(SCC(=O)Nc2ccc(C(=O)/C=C/c3cc(OC)c(OC)c(OC)c3)cc2)nnc1-c1cc(-c2ccc(S(C)(=O)=O)cc2)nc2ccccc12` was tested. Which growth did it give?
Its growth is 85.3% (inactive).

`CCNC(=O)c1[nH]cc(-c2ccc(OC)cc2)c1-c1cc(OC)cc(OC)c1` was tested. Which growth did it give?
Its growth is 88.7% (inactive).

Which growth does the source give for `COc1ccc(/C=N/C2=C(C#N)C(c3ccccc3[N+](=O)[O-])c3ccc4ccccc4c3O2)cc1` (stereo unspecified) here?
The growth was 70.4% (inactive).

Which growth does the source give for `COc1ccc(-c2nc(N/N=C/c3cccc(O)c3)nc(N3CCOCC3)c2C#N)cc1` here?
The growth was 98.1% (inactive).

How did the growth turn out when `Cc1ccccc1-c1cc(Cc2ccc(F)cc2)c(=O)[nH]n1` was run?
Its growth is 105% (inactive).

How did the growth turn out when `COC(=O)Nc1ccc(NC(=O)OC)cc1` was run?
Its growth is 96.7% (inactive).

Which growth does the source give for `O=C1Nc2ccccc2/C1=N/c1nc(-c2ccc(Cl)cc2)cs1` here?
Its growth is 64.2% (inactive).

For `Clc1ccc(N2N=C(c3cccc(Nc4ccncc4)c3)CC2c2ccc(Br)cc2)cc1` (stereo unspecified), which growth is on record?
The growth was 92.2% (inactive).

How did the growth turn out when `O=C(OCc1nc2nc(Cl)nc(N3CCOCC3)c2[nH]1)n1ccnc1` was run?
The growth was -67.6% (active).

For `Cn1c(COC(=O)NCCN2CCOCC2)nc2c(N3CCOCC3)nc(-c3ccccc3)nc21`, which growth is on record?
The growth was -65% (active).

How did the growth turn out when `O=C1c2cccnc2C(=O)c2nc3cc(N4CCN(C5CC5)CC4)ccc3nc21` was run?
Its growth is -49.1% (active).

Which growth does the source give for `CCCCCN1C=C/C(=C\C(=O)N(C)c2cccc3ccccc23)c2ccccc21` here?
The growth was 101% (inactive).

With `COc1cc2nc(-c3ccc(C#N)cc3)[nH]c(=O)c2cc1OC` as the compound, how does the growth read?
Its growth is 91.4% (inactive).

For `CN1CCN(c2cnc(C(=O)Nc3cc(F)cc4cccnc34)cn2)CC1`, which growth is on record?
Its growth is 90.1% (inactive).

With `CC(=O)OCC(=O)C1(O)C(C)CC2C3C=C(C)C4=Cc5c(cnn5-c5ccccc5)CC4(C)C3C(O)CC21C` (stereo unspecified) as the compound, how does the growth read?
The growth was 43.2% (inactive).

`CCCCCCN(C)Cc1ccc(OCCOc2ccc(CN(C)CCCCCC)cc2)cc1` was tested. Which growth did it give?
The growth was 50% (inactive).

For `CCCCCCCCCCCCCCCCCCOc1ccccc1N`, which growth is on record?
Its growth is 97.6% (inactive).

With `COc1cc(-c2nc3occn3c2-c2ccnc(NCCNS(=O)(=O)c3ccc(Cl)cc3)n2)ccc1F` as the compound, how does the growth read?
Its growth is 73.2% (inactive).

For `Cc1nc2sc(C(=O)Nc3ccccc3)c(N)c2cc1C(=O)c1ccc(C(F)(F)F)cc1`, which growth is on record?
Its growth is 99.6% (inactive).

For `S=c1[nH]cccc1-c1nnc2n1Nc1nc3ccc(Cl)cc3cc1CS2`, which growth is on record?
The growth was 94.9% (inactive).

Which growth does the source give for `CC(C)Cc1ccc(C(C)C(=O)NCc2c[nH]c3ccc(Cl)cc23)cc1` (stereo unspecified) here?
The growth was 92.3% (inactive).

How did the growth turn out when `Cc1c([N+](=O)[O-])cc(C(C)(C)C)cc1[N+](=O)[O-]` was run?
The growth was 91.3% (inactive).

How did the growth turn out when `O=C(Nc1nc2ccc(C(=O)N3CCN(c4ccc(Cl)c(Cl)c4)CC3)cc2s1)c1ccc(NCCc2ccccc2)c([N+](=O)[O-])c1` was run?
Its growth is 87.8% (inactive).

With `CS(=O)(=O)c1ccc(-c2cc3c(oc2=O)-c2ccccc2OC3O)cc1` (stereo unspecified) as the compound, how does the growth read?
Its growth is 74.7% (inactive).

How did the growth turn out when `Cc1n[nH]c(C)c1-c1c(C)n[nH]c1C` was run?
The growth was 56.2% (inactive).

Which growth does the source give for `CCCOc1nc(SCCC)nc2c1cnn2-c1ccccc1` here?
Its growth is 96.6% (inactive).

With `Fc1ccccc1CSc1ncnc2nc[nH]c12` as the compound, how does the growth read?
Its growth is 109% (inactive).

For `Nc1c(Cl)cc([N+](=O)[O-])cc1Br`, which growth is on record?
Its growth is 93.7% (inactive).

Which growth does the source give for `NC(=O)CN1CCN(c2ccccc2Cl)CC1` here?
Its growth is 102% (inactive).

`C=C(C)[C@H]1CC/C(C)=C/CC[C@]2(C)O[C@H]2CC/C(COC(=O)[C@@H](OC(C)=O)[C@H](NC(=O)c2ccccc2)c2ccccc2)=C\[C@@H]1O` was tested. Which growth did it give?
The growth was 95% (inactive).

`C(=C\c1n(Cc2ccc3ccccc3c2)c(-c2ccccc2)c(-c2ccccc2)[n+]1Cc1ccc2ccccc2c1)/c1ccccc1` was tested. Which growth did it give?
Its growth is -74.9% (active).

`Nc1c(C(=O)Nc2cccc3ccncc23)sc2nc3c(cc12)C(=O)CCC3` was tested. Which growth did it give?
Its growth is 73.8% (inactive).

These compounds were tested on NCI-H322M lung in the same assay as above. Settings: 10 µM unless noted.

`O=C(Nc1cccc(Cl)c1)Oc1c(Br)c(Br)c(Br)c(Br)c1Br` was tested. Which growth did it give?
Its growth is 107% (inactive).

For `CN1CCN(Cc2ccc(NC(=O)c3cncc(C#Cc4cnccc4C(F)(F)F)c3)cc2C(F)(F)F)CC1`, which growth is on record?
The growth was 107% (inactive).

Which growth does the source give for `CN(C)Cc1c(-c2ccccc2)[nH]c2ccccc12` here?
The growth was 114% (inactive).

For `CCN(CC)CCCC(Nc1c2ccc(Cl)cc2nc2ccc(OC)cc12)c1ccc(Cl)cc1` (stereo unspecified), which growth is on record?
The growth was -17.1% (active).

For `O=C(CNCCO)Nc1ccc2ncnc(Nc3ccc(OCc4cccc(F)c4)c(Cl)c3)c2c1`, which growth is on record?
The growth was 33.4% (inactive).

`CSc1nnc2c(=O)n(C)c(=O)n(C)c2n1` was tested. Which growth did it give?
Its growth is 88.9% (inactive).

For `C=CCn1c(SCC(=O)Nc2ccc(C(=O)/C=C/c3cc(OC)c(OC)c(OC)c3)cc2)nnc1-c1cc(-c2ccc(S(C)(=O)=O)cc2)nc2ccccc12`, which growth is on record?
Its growth is 93.5% (inactive).

How did the growth turn out when `CCNC(=O)c1[nH]cc(-c2ccc(OC)cc2)c1-c1cc(OC)cc(OC)c1` was run?
Its growth is 97.7% (inactive).

With `COc1ccc(/C=N/C2=C(C#N)C(c3ccccc3[N+](=O)[O-])c3ccc4ccccc4c3O2)cc1` (stereo unspecified) as the compound, how does the growth read?
The growth was 90.6% (inactive).

For `COc1ccc(-c2nc(N/N=C/c3cccc(O)c3)nc(N3CCOCC3)c2C#N)cc1`, which growth is on record?
The growth was 95% (inactive).

For `Cc1ccccc1-c1cc(Cc2ccc(F)cc2)c(=O)[nH]n1`, which growth is on record?
The growth was 94.3% (inactive).

`COC(=O)Nc1ccc(NC(=O)OC)cc1` was tested. Which growth did it give?
Its growth is 100% (inactive).

How did the growth turn out when `O=C1Nc2ccccc2/C1=N/c1nc(-c2ccc(Cl)cc2)cs1` was run?
The growth was 92.6% (inactive).

How did the growth turn out when `Clc1ccc(N2N=C(c3cccc(Nc4ccncc4)c3)CC2c2ccc(Br)cc2)cc1` (stereo unspecified) was run?
Its growth is 66.2% (inactive).

For `O=C(OCc1nc2nc(Cl)nc(N3CCOCC3)c2[nH]1)n1ccnc1`, which growth is on record?
The growth was 65.4% (inactive).

With `Cn1c(COC(=O)NCCN2CCOCC2)nc2c(N3CCOCC3)nc(-c3ccccc3)nc21` as the compound, how does the growth read?
Its growth is 69% (inactive).

For `O=C1c2cccnc2C(=O)c2nc3cc(N4CCN(C5CC5)CC4)ccc3nc21`, which growth is on record?
Its growth is -96.7% (active).

With `CCCCCN1C=C/C(=C\C(=O)N(C)c2cccc3ccccc23)c2ccccc21` as the compound, how does the growth read?
Its growth is 97.7% (inactive).

Which growth does the source give for `COc1cc2nc(-c3ccc(C#N)cc3)[nH]c(=O)c2cc1OC` here?
The growth was 211% (inactive).

`CN1CCN(c2cnc(C(=O)Nc3cc(F)cc4cccnc34)cn2)CC1` was tested. Which growth did it give?
The growth was 83.9% (inactive).

With `CC(=O)OCC(=O)C1(O)C(C)CC2C3C=C(C)C4=Cc5c(cnn5-c5ccccc5)CC4(C)C3C(O)CC21C` (stereo unspecified) as the compound, how does the growth read?
Its growth is 57.9% (inactive).

`CCCCCCN(C)Cc1ccc(OCCOc2ccc(CN(C)CCCCCC)cc2)cc1` was tested. Which growth did it give?
Its growth is 3.16% (active).

How did the growth turn out when `CCCCCCCCCCCCCCCCCCOc1ccccc1N` was run?
Its growth is 81.7% (inactive).

Which growth does the source give for `COc1cc(-c2nc3occn3c2-c2ccnc(NCCNS(=O)(=O)c3ccc(Cl)cc3)n2)ccc1F` here?
Its growth is 91.6% (inactive).

Which growth does the source give for `Cc1nc2sc(C(=O)Nc3ccccc3)c(N)c2cc1C(=O)c1ccc(C(F)(F)F)cc1` here?
The growth was 102% (inactive).

`S=c1[nH]cccc1-c1nnc2n1Nc1nc3ccc(Cl)cc3cc1CS2` was tested. Which growth did it give?
Its growth is 103% (inactive).

`CC(C)Cc1ccc(C(C)C(=O)NCc2c[nH]c3ccc(Cl)cc23)cc1` (stereo unspecified) was tested. Which growth did it give?
Its growth is 99.7% (inactive).

Which growth does the source give for `Cc1c([N+](=O)[O-])cc(C(C)(C)C)cc1[N+](=O)[O-]` here?
The growth was 117% (inactive).

Which growth does the source give for `O=C(Nc1nc2ccc(C(=O)N3CCN(c4ccc(Cl)c(Cl)c4)CC3)cc2s1)c1ccc(NCCc2ccccc2)c([N+](=O)[O-])c1` here?
Its growth is 95.5% (inactive).

With `CS(=O)(=O)c1ccc(-c2cc3c(oc2=O)-c2ccccc2OC3O)cc1` (stereo unspecified) as the compound, how does the growth read?
Its growth is 107% (inactive).

How did the growth turn out when `Cc1n[nH]c(C)c1-c1c(C)n[nH]c1C` was run?
The growth was 28.6% (inactive).

Which growth does the source give for `CCCOc1nc(SCCC)nc2c1cnn2-c1ccccc1` here?
Its growth is 137% (inactive).

`Fc1ccccc1CSc1ncnc2nc[nH]c12` was tested. Which growth did it give?
Its growth is 131% (inactive).

`Nc1c(Cl)cc([N+](=O)[O-])cc1Br` was tested. Which growth did it give?
The growth was 103% (inactive).

With `NC(=O)CN1CCN(c2ccccc2Cl)CC1` as the compound, how does the growth read?
The growth was 94.3% (inactive).

With `C=C(C)[C@H]1CC/C(C)=C/CC[C@]2(C)O[C@H]2CC/C(COC(=O)[C@@H](OC(C)=O)[C@H](NC(=O)c2ccccc2)c2ccccc2)=C\[C@@H]1O` as the compound, how does the growth read?
Its growth is 104% (inactive).

For `C(=C\c1n(Cc2ccc3ccccc3c2)c(-c2ccccc2)c(-c2ccccc2)[n+]1Cc1ccc2ccccc2c1)/c1ccccc1`, which growth is on record?
The growth was -5.86% (active).

How did the growth turn out when `Nc1c(C(=O)Nc2cccc3ccncc23)sc2nc3c(cc12)C(=O)CCC3` was run?
The growth was 72.3% (inactive).

Source: PubChem BioAssay (NCI)
